Measurements published in PubChem BioAssay (Tox21).
Results filed as inconclusive are left out. A number with no mark means an inactive call. Activity calls are given as the source filed them. Calls come from the whole dose curve.

Tested on: not listed separately
Test: qHTS assay to identify small molecule agonists or antagonists of the thyroid stimulating hormone receptor (TSHR) signaling pathway - wild type cell line counter screen (AID 1259384)
Settings: HEK293 wild type, cAMP HTRF counter-screen, active compounds read high; series mostly up to 92.4 µM; cAMP activity change: at the top concentration
Summary of the method: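 Wild-type HEK293 cells were plated 18 h at 37 C/5% CO2, pin-dosed with compound plus Ro20-1724 medium, held 30 min at room temperature, then given cAMP-d2 and anti-cAMP-cryptate; fluorescence was read after 1 h. Fifteen concentrations, triplicate.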
% is set by controls: 0 for no effect and ±100 for the full control effect.

Row | Compound | cAMP activity change
1 | CS(=O)(=O)Cl | -1.8%
2 | CCC(C(N)=O)N1CCCC1=O (stereo not drawn) | -0.916% [at 42.5 µM]
3 | CN(CCO)CCO | 7.8%
4 | NCCOS(=O)(=O)O | 4.04%
5 | C=CCCC#N | -0.198%
6 | COc1cccc(C=O)c1 | 2.56%
7 | CCC(C)C(C)(COC(N)=O)COC(N)=O (stereo not drawn) | 10.4% [at 42.5 µM]

Molecular target: Thyrotropin receptor (Homo sapiens) (UniProt P16473)
Sequence (P16473 whole entry, looked up): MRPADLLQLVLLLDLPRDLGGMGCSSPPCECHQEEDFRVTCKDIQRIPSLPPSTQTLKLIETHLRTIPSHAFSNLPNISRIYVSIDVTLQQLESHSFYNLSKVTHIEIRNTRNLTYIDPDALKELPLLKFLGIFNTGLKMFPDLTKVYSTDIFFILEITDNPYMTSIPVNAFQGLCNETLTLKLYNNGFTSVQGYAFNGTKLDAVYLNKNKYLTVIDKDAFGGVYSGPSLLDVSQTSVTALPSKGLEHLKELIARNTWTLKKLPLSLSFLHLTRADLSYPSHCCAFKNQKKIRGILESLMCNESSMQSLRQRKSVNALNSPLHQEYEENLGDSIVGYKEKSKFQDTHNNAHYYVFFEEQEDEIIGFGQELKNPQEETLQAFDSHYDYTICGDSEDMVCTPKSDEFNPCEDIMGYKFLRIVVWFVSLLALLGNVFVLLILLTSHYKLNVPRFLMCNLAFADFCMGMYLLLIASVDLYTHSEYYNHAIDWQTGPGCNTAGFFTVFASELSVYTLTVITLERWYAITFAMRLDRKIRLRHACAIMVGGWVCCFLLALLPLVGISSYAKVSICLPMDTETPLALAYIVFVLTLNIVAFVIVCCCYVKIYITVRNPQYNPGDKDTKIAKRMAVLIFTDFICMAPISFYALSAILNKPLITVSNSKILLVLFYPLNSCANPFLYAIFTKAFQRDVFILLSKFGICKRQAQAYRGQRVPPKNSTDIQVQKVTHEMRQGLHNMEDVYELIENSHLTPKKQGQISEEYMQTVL
Test: qHTS assay to identify small molecule antagonists of the thyroid stimulating hormone receptor (TSHR) signaling pathway (AID 1259385); note: nearly all actives have a fitted effect of over 20% in size
Settings: TSHR-HEK293 cAMP HTRF, TSH-stimulated antagonist mode; series mostly up to 92.4 µM; activity change, negative = inhibition: at the top concentration
Summary of the method: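 TSHR-HEK293 cells were plated and held 18 h at 37C/5% CO2, then given compound plus Ro20-1724 and stimulated with TSH at 1.5 ng/mL final. After 30 min at room temperature, cAMP was detected with cAMP-d2/anti-cAMP-cryptate (1 h) by fluorescence.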

Row | Compound | activity change, negative = inhibition | outcome
8 | O=C1C2CC=CCC2C(=O)N1SC(Cl)(Cl)Cl (stereo not drawn) | 8.97% | –
9 | C/C=C/CC#N | 2.21% | –
10 | c1cncc([C@@H]2CCCCN2)c1 | 0.0295% | –
11 | CCOP(=S)(OCC)Oc1ccc(Cl)cc1Cl | -5.94% | –
12 | CC(C)(O)C(Cl)(Cl)Cl | -0.676% [at 42.5 µM] | –
13 | C=C1C[C@@H]2[C@H](CC[C@]3(C)C(=O)CC[C@@H]23)[C@@]2(C)C=CC(=O)C=C12 | -4.63% [at 42.5 µM] | –
14 | CC[C@H](N)c1ccccc1 | 2.06% | –
15 | C=CC1(C)OC(=O)N(c2cc(Cl)cc(Cl)c2)C1=O (stereo not drawn) | – | inactive
16 | CN=CNc1ccc(C)cc1C | -0.0322% | –
17 | Cc1cc(OC(=O)N(C)C)nn1C(=O)N(C)C | -0.0858% | –
18 | O=C(O)c1c(Cl)ccc2cc(Cl)cnc12 | 1.9% | –
19 | CS(=O)(=O)Cl | 0.262% | –
20 | CN(CCO)CCO | -5.14% | –
21 | C=CCCC#N | 0.788% | –
22 | COc1cccc(C=O)c1 | 0.88% | –
23 | CCC(C)C(C)(COC(N)=O)COC(N)=O (stereo not drawn) | 0.75% [at 42.5 µM] | –
